The values below come from PubChem BioAssay (EPA / NIEHS).

Where a structure was tested more than once in an assay, its records may differ in their call. The source made the active and inactive calls. How the source made its calls: active means hit-call score of the fitted dose curve at least 0.9, where 1 is the maximum; inactive means score below 0.9.

This assay in a line: ATG_NF_kB_CIS: Attagene CIS-FACTORIAL HepG2 Assay for human Nuclear Factor Kappa B (NF-kB) (AID 2282991). The conditions noted are these: HepG2 Attagene cis-factorial NF-kB reporter mRNA; actives raise or lower the signal. The protocol: ATG_CIS is a cell-based, multiplexed-readout assay that uses HepG2, a human liver cell line, with measurements taken at 24 hours after chemical dosing in a 24-well plate.ATG_NF_kB_CIS is one of 52 assay component(s) measured or calculated from the ATG_CIS assay. It is designed to make measurements of mRNA induction, a form of inducible reporter, as detected with fluorescence intensity signals by Reverse transcription polymerase chain reaction (RT-PCR) and Capillary electrophoresis technology.Data from the assay component ATG_NF_kB_CIS was analyzed into 1 assay endpoint. This assay endpoint, ATG_NF_kB_CIS, was analyzed with bidirectional fitting relative to DMSO as the negative control and baseline of activity. Using a type of inducible reporter, measures of mRNA for gain or loss-of-signal activity can be used to understand the reporter gene at the transcription factor-level as they relate to the gene NFKB1. Furthermore, this assay endpoint can be referred to as a primary readout, because this assay has produced multiple assay endpoints where this one serves a reporter gene function. To generalize the intended target to other relatable targets, this assay endpoint is annotated to the dna binding intended target family, where the subfamily is NF-kappa B.
Human liver HepG2 cells are transiently transfected with multiple reporter transcription units (MRTUs) in 6-well plates using FuGene 6 reagent (Roche; 3 ml FuGene/1 mg DNA). The MRTU constructs are regulated by a cis-regulating element (promoter). […] A major difference between the CIS and TRANS system is that in CIS activities of endogenous TFs are measured, whereas the TRANS assay evaluates changes in activities of exogenous, chimeric NR-Gal4 proteins. […] At the end of 24 hour incubation, total RNA was isolated using TriZol reagent (Invitrogen). The isolated RNA is then reverse-transcribed using oligo(dT) primer and Mo-MLV reverse transcriptase (Invitrogen) with DNAse I (Ambion) treatment for 30 min. The one-tenth of the produced cDNA was amplified by PCR using Taq DNA polymerase (Invitrogen) and two reporter sequence-specific primers. The PCR products were fluorescently labeled by primer extension with 6-arboxyfluorescein (6-FAM) 5'-labeled reporter sequence-specific primer (2 min at 95 C, 20 s at 68 C and 10 min at 72 C) and these products were digested with 5U of HpaI (New England Biolabs) for 2h at 37 C. The fragments were purified using Qiaquick PCR columns (Qiagen), analyzed on an ABI 3130xL genetic analyzer (Applied Biosystems) with peak positions identified by using a set of X-rhodamine (ROX)-labeled MapMarker1000 molecular weight standards (BioVentures). The raw capillary electrophoresis data was processed using Attagraph software (Attagene).
In the case of `COc1nn(CSP(=S)(OC)OC)c(=O)s1`, the molecule was classed as inactive.

Regarding `CCc1ccc(C(=O)NN(C(=O)c2cc(C)cc(C)c2)C(C)(C)C)cc1`, the AC50 is 9.92 µM (active).

As to `CC1(C)C(C=C(Cl)Cl)C1C(=O)OC(C#N)c1ccc(F)c(Oc2ccccc2)c1` (stereo not given), the call was inactive.

For `CCOc1nc(NC)nc(NC(=O)NS(=O)(=O)c2ccccc2C(=O)OC)n1`, the outcome was inactive.

In the case of `COP(=S)(OC)Oc1ccc(SC)c(C)c1`, the outcome was inactive.

`COc1cc(OC)nc(NC(=O)NS(=O)(=O)c2cc(NC=O)ccc2C(=O)N(C)C)n1`: the call was inactive.

As for `CCOCN(C(=O)CCl)c1c(C)cccc1CC`, the result was inactive.

`COP(=O)(OC)OC=C(Cl)Cl`: the molecule was called inactive.

For the molecule `O=[N+]([O-])c1c(Cl)c(Cl)c(Cl)c(Cl)c1Cl`, the AC50 was 13.8 µM (active).

With `COC(=O)c1ccccc1CS(=O)(=O)NC(=O)Nc1nc(OC)cc(OC)n1`, the result was inactive.

Consider `COP(=S)(OC)Oc1ccc([N+](=O)[O-])cc1`, for which the result was inactive.

For the molecule `O=C(Nc1ccccc1)Nc1cnns1`, the call was inactive.

As for `CCN(CC)C(=O)SCc1ccc(Cl)cc1`, the call was inactive.

As for `Oc1cc(Cl)ccc1Oc1ccc(Cl)cc1Cl`, the outcome was inactive and the AC50 was 17.5 µM (active).

Regarding `CC[C@H](C)[C@H]1O[C@]2(C=C[C@@H]1C)C[C@@H]1C[C@@H](C/C=C(\C)[C@@H](O[C@H]3C[C@H](OC)[C@@H](O[C@H]4C[C@H](OC)[C@@H](O)[C@H](C)O4)[C@H](C)O3)[C@@H](C)/C=C/C=C3\CO[C@@H]4[C@H](O)C(C)=C[C@@H](C(=O)O1)[C@]34O)O2` (tested in a mixture with another compound), the result was inactive.

In the case of `[2H]C1([2H])[n+]2ccccc2-c2cccc[n+]2C1([2H])[2H]`, the AC50 was 13.2 µM (active).

For the molecule `CC(C)N(C(=O)COc1nnc(C(F)(F)F)s1)c1ccc(F)cc1`, the AC50 was 12.6 µM (active).

For the molecule `CNC(=O)Oc1ccccc1OC(C)C`, the result was inactive.

In the case of `CC(C)OC(=O)Nc1cccc(Cl)c1`, the molecule was called inactive.

In the case of `COC(=O)c1ccccc1S(=O)(=O)NC(=O)N(C)c1nc(C)nc(OC)n1`, the molecule was called inactive.

Take `CCC(C)(C)C(=O)OC1=C(c2ccc(Cl)cc2Cl)C(=O)OC12CCCCC2`: the call was inactive.

Take `CCC(C)(NC(=O)c1cc(Cl)c(C)c(Cl)c1)C(=O)CCl` (stereo not given): the molecule was called inactive.

In the case of `Oc1ccc(Cl)cc1Cc1ccccc1`, the AC50 is 16.7 µM (active) and the result was inactive.

As for `CC(C)(C)C(O)C(Oc1ccc(Cl)cc1)n1cncn1` (stereo not given), the result was inactive.

As for `O=C1c2ccccc2C(=O)N1SC(Cl)(Cl)Cl`, the call was inactive.

Take `ClC1C(Cl)C(Cl)C(Cl)C(Cl)C1Cl` (stereo not given): the outcome was inactive.

As to `CCS(=O)(=O)c1cccnc1S(=O)(=O)NC(=O)Nc1nc(OC)cc(OC)n1`, the outcome was inactive.

For `CCCN(CCC)c1c([N+](=O)[O-])cc(C(F)(F)F)cc1[N+](=O)[O-]`, the molecule was classed as inactive.

`CCOC1Oc2ccc(OS(C)(=O)=O)cc2C1(C)C` (stereo not given): the molecule was classed as inactive.

`Cc1[nH]c(=O)n(C(C)(C)C)c(=O)c1Cl`: the molecule was called inactive.

As for `C#CCN1C(=O)COc2cc(F)c(N3C(=O)C4=C(CCCC4)C3=O)cc21`, the outcome was inactive.

As for `O=S1OCC2C(CO1)C1(Cl)C(Cl)=C(Cl)C2(Cl)C1(Cl)Cl` (stereo not given), the result was inactive.

On to `O=C(NC(=O)c1c(F)cccc1F)Nc1ccc(OC(F)(F)C(F)OC(F)(F)F)c(Cl)c1` (stereo not given), for which the call was inactive.

As for `N#CN`, the molecule was classed as inactive.

Take `Cc1cc(C)nc(NC(=O)NS(=O)(=O)c2ccccc2C(=O)OC2COC2)n1`: the call was inactive.

Turning to `O=C(O)C(F)(F)C(F)(F)C(F)(F)C(F)(F)C(F)(F)C(F)(F)C(F)(F)F`, the outcome was inactive.

With `N#Cc1c(Cl)c(Cl)c(Cl)c(C#N)c1Cl`, the result was inactive.

With `CN1CSC(=S)N(C)C1`, the molecule was called inactive.

The term AC50 denotes the midpoint of the concentration-response curve, whichever way the signal moves.
